Screening data deposited in PubChem by National Center for Advancing Translational Sciences (NCATS).
LmPK inh: inhibitors of Leishmania mexicana pyruvate kinase | AID 1721 | actives 0.37% (n = 290,000) | Potency, µM (highest dose often 57.5 µM), for the others: top-dose activity change, negative = inhibition, actives largely listed as inhibitors | Q27686 | purified LmPK, Kinase-Glo ATP luminescence, 1 h; further: on the % scale 0 is the no-effect control and ±100 the full control effect
Target sequence (Q27686 whole entry, looked up): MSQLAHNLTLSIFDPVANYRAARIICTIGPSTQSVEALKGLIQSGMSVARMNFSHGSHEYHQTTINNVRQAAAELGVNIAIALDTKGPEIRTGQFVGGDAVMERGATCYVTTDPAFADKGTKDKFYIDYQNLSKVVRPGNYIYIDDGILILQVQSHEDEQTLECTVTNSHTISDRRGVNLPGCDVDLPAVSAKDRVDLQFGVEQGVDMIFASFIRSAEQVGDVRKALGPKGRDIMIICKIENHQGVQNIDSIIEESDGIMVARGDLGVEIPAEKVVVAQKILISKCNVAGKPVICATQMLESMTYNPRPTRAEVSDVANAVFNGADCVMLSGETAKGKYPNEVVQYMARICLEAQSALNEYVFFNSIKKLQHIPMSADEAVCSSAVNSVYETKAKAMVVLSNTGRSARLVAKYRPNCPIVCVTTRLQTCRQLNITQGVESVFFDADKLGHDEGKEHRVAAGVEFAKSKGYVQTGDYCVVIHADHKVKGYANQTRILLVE
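0.1 nM LmPK, 0.5 mM PEP, 0.1 mM ADP; 50 mM imidazole pH 7.2, 7 mM MgCl2, 50 mM KCl; 1 h RT. Kinase-Glo luminescence readout, normalized to no-enzyme (full inhibition) and uninhibited wells.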
Tb PYK inh: blocks Trypanosoma brucei pyruvate kinase; Q57TT1; TbPYK enzyme, Kinase-Glo Plus ATP luminescence, 45 min; Potency, µM (series often up to 76.8 µM), for the others: at the highest dose activity, negative = inhibition, hits mostly inhibitors; actives 0.12% (n = 410,000); further: on the % scale 0 is the no-effect control and ±100 the full control effect; nearly all actives have a fitted effect of over 50% in size
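Luminescence from Kinase-Glo Plus, added after a 45-minute room-temperature reaction, served as the end-point read-out. The enzyme and substrate were preincubated with compound before ADP (130 uM final) initiated turnover. Concentration-effect curves came from normalized qHTS data.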
RE007 growth inh: less growth of the S. pombe RE007 Vpr strain. S. pombe RE007 Vpr strain, BacTiter-Glo ATP luminescence, 24 h. Potency, µM (top dose mostly 92.2 µM), for inactives: at the highest dose activity change, negative = less growth, hits mostly inhibitors. actives 0.21% (n = 360,000). AID 651644; active means well fitted falling curve with a large enough effect; inconclusive means small, poorly fitted or top-dose-only effect; inactive means no such curve, though single readings can be large or run the other way; further: on the % scale 0 is the no-effect control and ±100 the full control effect; nearly all actives have a fitted effect of over 50% in size
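Fission yeast strain RE007, carrying one chromosomally integrated HIV-1 vpr copy, was seeded at OD 0.01 in PMG+AL medium with 23 nL pinned compound. After 24 h at 30 °C and 99% humidity, viability was read by BacTiter-Glo luminescence.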
NS1 inh: influenza NS1 inhibition. actives 0.4% (n = 270,000). AID 2326. Potency, µM (series often up to 46.1 µM), without a hit: top-dose activity, positive = more growth; calls by dose curve; further: actives are rising curves; nearly all actives have a fitted effect of over 50% in size
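In this qHTS, NS1 from influenza A is expressed in budding yeast, where it slows growth. Cells are switched from glucose to 2% galactose medium (pH 6.0, -URA), treated with compound, and growth recovery is read at OD600.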
* = called active by the depositor; ? = inconclusive; . = no result given. Hits are enriched below; roughly 0.77% of the tested compounds scored in any of these assays. Unless noted, the call rests on the fitted dose curve; in most records, active means well fitted curve in the direction sought with a large enough effect; inconclusive means small, poorly fitted or top-dose-only effect, or another doubt; inactive means no such curve, though single readings can be large; an effect the other way counts as inactive or inconclusive. Potency means the concentration at half of the fitted maximal effect.

SMILES	LmPK inh	Tb PYK inh	RE007 growth inh	NS1 inh
Cc1cccc(-c2nc(SCC(=O)N3CCc4ccccc43)c3c(=O)n(C)c(=O)n(C)c3n2)c1	.	1%	.	.
CS(=O)(=O)Nc1ccc(-c2n[nH]c(=S)n2-c2ccccc2)cc1	10µM*	0%	0%	?
CCOC(=O)C1=C(Cc2ccc(Cl)cc2)C(=O)c2ccccc2C1=O	?	?	35µM*	-111%
O=C(Oc1cccnc1)c1ccc(Cl)c(Cl)c1	3%	-4%	32µM*	-80%
Oc1ccc(/C=N/Nc2nccnc2Cl)cc1	5µM*	?	?	-1%
Cc1cn2c(=O)cc(COC(=O)c3ccc(NC(=O)c4ccccc4C)cc3)nc2s1	.	0%	.	.
NCCCC[C@H](NC(=O)[C@@H]1CCCN1C(=O)[C@@H]1CSSC[C@H](NC(=O)CNC(=O)CNC(=O)CN)C(=O)N[C@@H](Cc2ccc(O)cc2)C(=O)N[C@@H](Cc2ccccc2)C(=O)N[C@@H](CCC(N)=O)C(=O)N[C@@H](CC(N)=O)C(=O)N1)C(=O)NCC(N)=O	.	-6%	.	.
CCCCN(C)C(=O)c1cc2cc3ccc(OC)cc3nc2s1	14µM*	?	?	-57%
COc1ccccc1OC1=NS(=O)(=O)c2ccccc21	13µM*	0%	17%	-83%
CC(=O)Nc1c(C(=O)Nc2cccc(C)c2)nnn1-c1ccc(C)cc1	.	0%	.	.
CCc1ccc(C(=O)Cn2ncc(Cl)c(Cl)c2=O)cc1	2%	-6%	6%	3%
COc1ccc(/C=N/Nc2nc3ccccc3[nH]2)cc1OC	-10%	0%	-5%	18%
COc1ccc(-c2nn(-c3ccccc3)cc2/C=N/NC(=O)c2ccc3c(c2)OCO3)cc1	2%	.	.	5%
NC(=S)SCCC(=O)O	.	.	.	2%
O=C(O)CN1C(=O)C2C3CC(C2C1=O)C1C(c2ccccc2)c2sc(=O)[nH]c2SC31 (stereo unspecified)	-8%	-30%	-11%	18%
CN(CC(=O)Nc1ccc(Cl)cc1)C(=O)c1cc(-c2cccs2)nn1-c1ccccc1	.	2%	0%	.
COc1cc(C(=O)Nc2ccc(C(=O)O)cc2)ccc1OC(C)=O	25µM*	-4%	-12%	.
Nc1[nH]c(C(=O)c2ccccc2)c(-c2ccc(Cl)c(F)c2)c1C(=O)NCCc1c[nH]c2ccccc12	.	3%	-16%	.
CCOc1ccc(NC(=O)c2cnccn2)cc1	-27%	-1%	-24%	-6%
COc1cccc(-c2ccc(SCc3ccccn3)nn2)c1	14µM*	-6%	-23%	.
CC(=O)Nc1ccc2nc3c(=O)n(C)c(=O)n(C)c3nc2c1C	.	-2%	.	.
Cc1ccc(C=C2C(=O)c3ccccc3C2=O)o1	4.5µM*	?	-3%	-5%
O=C(N/N=C/c1cccs1)c1n[nH]c2c1CCCC2	14µM*	-21%	-9%	0%
Cc1ccc(C)c(-n2c(-c3ccc4c(c3)OCO4)n[nH]c2=S)c1	4µM*	5µM*	-3%	10%
C/C(=N\NC(=O)c1ccoc1C)c1ccccc1	14µM*	-17%	8%	-1%
SMILES	LmPK inh	Tb PYK inh	RE007 growth inh	NS1 inh
CC(=O)C1=C(C)NC(SCC(N)=O)=C(C#N)C1C (stereo unspecified)	15%	8.9µM*	2%	6%
CCCCn1c(-c2cc(Cl)ccc2OC)n[nH]c1=S	13µM*	?	5%	4%
O=C(Oc1cccc2cccnc12)c1cccs1	10%	6%	5µM*	-148%
CC1Cc2ccccc2N1C(=O)CSc1nnnn1C(C)C (stereo unspecified)	1%	-10%	-2%	-4%
CCOc1ccc(OCc2cccc(C(=O)O)c2)cc1	6.3µM*	?	?	-140%
CN1C(=O)NC(=O)/C(=C/c2ccc([N+](=O)[O-])s2)C1=O	-16%	14µM*	?	-63%
N=C1SCC(=O)N1c1ncc(Cc2cccc(Cl)c2)s1	-5%	-3%	18µM*	-61%
O=C(Nc1ccccc1F)c1ccc(CSc2ncccn2)cc1	16µM*	-10%	-6%	1%
Cc1[nH]n(-c2ccc([N+](=O)[O-])cc2)c(=O)c1C=NCCN1CCN(C(=O)c2ccccc2)CC1	28µM*	-18%	?	-1%
S=c1[nH]nc(-c2ccco2)n1Cc1ccccc1	14µM*	?	20%	?
CC(C)CC(C(=O)O)C(C)CC(=O)Nc1ccn(-c2ccccc2)n1 (stereo unspecified)	5%	6%	12%	14%
Fc1ccc(C(c2ccc(F)cc2)N2CCN(CC=Cc3ccccc3)CC2)cc1	.	-6%	.	.
Cc1ccc(-n2c(O)c(C=NCCN(C)C)c(=O)[nH]c2=O)cc1	3%	3%	-2%	6%
N/C(=N\OC(=O)c1cccc(Cl)c1)c1ccccn1	14µM*	-20%	-28%	-53%
O=C(Nc1ccc(N2CCCCC2)cc1)c1ccccn1	7.9µM*	?	?	.
Cc1ccc(-n2sc3ccccc3c2=O)cc1S(=O)(=O)N1CCCCC1	-3%	4µM*	16µM*	-27%
Cc1nn(-c2ccccc2)c(C)c1/C=N/n1c(-c2ccccc2Br)n[nH]c1=S	13µM*	?	13%	14%
COc1cccc(NC(=O)c2oc3ccc(S(=O)(=O)N4CCC5(CC4)OCCO5)cc3c2C)c1	.	-11%	.	.
COc1ccccc1C(=O)NC(=S)NNC(=O)c1sc2ccccc2c1Cl	-1%	-8%	12%	25%
CCCCCCCCOC(=O)C1=C(C)Nc2nnnn2C1c1cccs1 (stereo unspecified)	0%	-24%	32µM*	-67%
COC(=O)c1ccc2c(c1O)C(=O)c1ccccc1C2=O	-1%	2%	4.5µM*	-41%
O=C(Nc1ccccc1OCc1cc(=O)n2ccccc2n1)c1cccc(Br)c1	.	1%	.	.
CCCCc1n[nH]c(=S)n1Cc1ccc(Cl)cc1	?	10µM*	-2%	.
COc1ccc(N=Cc2c(O)c3ccccc3oc2=O)cc1	16µM*	-16%	-9%	2%
CC(=O)/C=C/n1c(=S)oc2ccccc21	-17%	-1%	40µM*	-41%
SMILES	LmPK inh	Tb PYK inh	RE007 growth inh	NS1 inh
CCC(C)NC(=O)c1ccc2c(c1)N=C(C)c1cc(C)ccc1S2 (stereo unspecified)	.	9%	.	.
Cc1[nH]n(-c2ccc([N+](=O)[O-])cc2)c(=O)c1C=NCCN1CCN(C(=O)C(C)C)CC1	14µM*	-10%	?	.
O=C(c1cnc(N2CCOCC2)c2ccccc12)N1CCN(c2ccccc2F)CC1	.	-3%	.	.
COc1cc(OC)c(OC)cc1/C=N/n1c(-c2n[nH]c3c2CCC3)n[nH]c1=S	-20%	2.5µM*	20%	3%
COc1ccc(/C=N/NS(=O)(=O)c2ccc(C)cc2)cc1OC(=O)c1ccccc1	3%	7%	0%	7%
Cc1ccc(NCCC(=O)c2cccs2)cc1C	-1%	2%	40µM*	1%
CCn1c(=O)c2cc(C(=O)Nc3cc(C)c(Cl)cc3OC)sc2c2ccccc21	.	-7%	.	.
Cc1ccc(/C=[N+](\[O-])c2ccc(N(C)C)cc2)c2nsnc12	-2%	-20%	4µM*	.
COC(=O)c1ccc2c(c1)C(C)(C)C(/C=C/c1ccccc1O)=[N+]2C	14µM*	?	?	8%
